# TDP1 cell CPT: DT40-hTDP1 cell growth loss with CPT | chicken DT40 Tdp1-/-;hTDP1 cells + 20 nM CPT, ATP luminescence, 48 h | Potency, µM (highest dose often 46.2 µM), most hits filed as inhibitors | 420,000 tested, 12% active; further: nearly all actives have a fitted effect of over 55% in size
#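 Chicken DT40 Tdp1-/- cells complemented with human TDP1, 400 cells/well, exposed to compounds plus 20 nM camptothecin for at least 48 h at 37 C; viability read as ATP content by CellTiter-Glo luminescence.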
# HepG2 viability: HepG2 cytotoxicity, counter-screen for TGF-b inhibitors. HepG2 CAGA-GFP viability, ATP luminescence, 18 h. Potency, µM (top dose mostly 46.1 µM), most hits filed as cytotoxic. 410,000 tested, 0.76% active
#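 HepG2 CAGA-GFP cells (1000/well, DMEM with 1% FBS) received compound, then TGF-beta at 500 pg/mL final, and were incubated 18 hours at 37 degrees C. Viability was read by CellTiter-Glo luminescence. Media-only wells were set as complete cell-killing and DMSO as no toxicity.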
# DT40 TDP1 no CPT: qHTS for Inhibitors of human tyrosyl-DNA phosphodiesterase 1 (TDP1): qHTS in cells in absence of CPT | DT40 Tdp1-/- hTDP1 cells, no CPT, ATP luminescence, 48 h | Potency, µM (series often up to 46.2 µM), usual class: inhibitors | 420,000 tested, 15% active; further: nearly all actives have a fitted effect of over 55% in size
#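 Seeded 400 DT40-hTDP1 cells/well (vehicle DMSO, no 20 nM CPT); pinned compounds; ≥48 hr at 37 °C; CellTiter-Glo luminescence as viability measure.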
# TDP1 inh: inhibitors of human tyrosyl-DNA phosphodiesterase TDP1; Q9NUW8; recombinant TDP1, AlphaScreen DNA substrate cleavage; Potency, µM (highest dose often 130 µM), actives largely listed as inhibitors; 350,000 tested, 0.28% active; further: nearly all actives have a fitted effect of over 40% in size
# Target sequence (Q9NUW8 whole entry, looked up): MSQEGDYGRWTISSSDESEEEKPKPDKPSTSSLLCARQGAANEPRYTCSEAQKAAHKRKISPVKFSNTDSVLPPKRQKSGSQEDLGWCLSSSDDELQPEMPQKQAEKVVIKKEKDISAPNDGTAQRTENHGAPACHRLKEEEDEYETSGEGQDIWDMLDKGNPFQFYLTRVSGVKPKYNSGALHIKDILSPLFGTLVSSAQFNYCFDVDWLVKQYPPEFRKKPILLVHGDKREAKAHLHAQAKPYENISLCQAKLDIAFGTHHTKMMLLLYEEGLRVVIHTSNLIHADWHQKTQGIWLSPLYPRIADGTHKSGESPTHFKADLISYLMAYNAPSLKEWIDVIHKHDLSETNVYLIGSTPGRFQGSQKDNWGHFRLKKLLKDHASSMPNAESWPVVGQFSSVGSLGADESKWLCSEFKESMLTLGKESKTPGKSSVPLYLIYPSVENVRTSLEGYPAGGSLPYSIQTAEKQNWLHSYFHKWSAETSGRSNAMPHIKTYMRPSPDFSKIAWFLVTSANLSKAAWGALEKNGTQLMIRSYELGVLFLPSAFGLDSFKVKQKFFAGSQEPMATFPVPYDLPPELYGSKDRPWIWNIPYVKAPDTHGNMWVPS
#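 Here, a 5' biotin and 3' phosphotyrosine-FITC DNA oligonucleotide reports Tdp1 activity: intact substrate bridges AlphaScreen beads, while cleavage leaves a 3' phosphate and drops signal. All incubations at room temperature.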
# IL-1B inflam inh: blocks inflammasome-driven IL-1 beta release. AID 743279. activity change, % at 57.5 µM. 360,000 tested, 4.7% active. THP-1 LPS/ATP IL-1B secretion, AlphaLISA, 16 h; active compounds read low; in the data active means activity change below about -50%; inconclusive means mostly about -30% to -49%
#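 THP-1 cells pretreated 1 hr with compounds (up to 57.5 uM final), then stimulated with LPS (250 ng/mL final) plus ATP (1.25 mM final); secreted IL-1B measured by AlphaLISA after 16 hr, decreased signal indicating inhibition.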
# TGFb inhibitor: blocks TGF-b signaling; HepG2 CAGA-GFP TGF-b/SMAD3 reporter, GFP fluorescence, 18 h; TGF-beta stimulated, 500 pg/mL final; Potency, µM (top dose mostly 46.1 µM), most hits filed as inhibitors; 410,000 tested, 1.2% active; further: nearly all actives have a fitted effect of over 65% in size
#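 HEPG2 CAGA-GFP reporter cells (1000/well, DMEM with 1% FBS) received compounds, then recombinant TGF-beta at 500 pg/mL final for 18 hours at 37 degrees C. Per-cell GFP summed per well was normalised to unstimulated and stimulated DMSO controls before curve fitting.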
# Numbers stand for hits; n = inactive; u = inconclusive; x = no result shown; [ ] = remark or other dose. Rows were chosen to be rich in hits. Some 19% of all compounds tested hit in one or more screens of this group. Unless noted, the call rests on the fitted dose curve; in most records, active means well fitted curve in the direction sought with a large enough effect; inconclusive means small, poorly fitted or top-dose-only effect, or another doubt; inactive means no such curve, though single readings can be large; an effect the other way counts as inactive or inconclusive.
SMILES,TDP1 cell CPT,HepG2 viability,DT40 TDP1 no CPT,TDP1 inh,IL-1B inflam inh,TGFb inhibitor
O=C(O)c1cccc(-n2cccc2/C=C2/NC(=O)N(Cc3ccccc3F)C2=O)c1,u,n,u,2.8µM,n,n
COc1ccc(C2(CNC(=O)c3ccc(Br)o3)CCOCC2)cc1,n,n,u,n,n,n
COc1ccc(NC(=O)CN2C(=O)S/C(=C/c3cccn3-c3ccc(C(=O)O)cc3)C2=O)cc1,x,x,x,20µM,x,x
COc1cccc(-c2sc3cc(OC)c(OC)cc3c2-c2ccc(OCCN3CCCCC3)cc2)c1,18µM,13µM,13µM,n,n,u
COCC(=O)N1CCC2(CCN(Cc3ccncc3)CC2)CC1,n,x,n,x,x,x
Cc1ccc(C(=O)NNC(=S)NC(=O)COc2ccccc2)cc1,15µM,n,6.5µM,n,n,u
C#CCOc1nc(Nc2cccc([N+](=O)[O-])c2)nc(OCC#C)n1,u,n,21µM,n,-66,n
COc1ccc(CCN2CCCn3c2nc2c3c(=O)n(CC(C)C)c(=O)n2C)cc1OC,20.6µM,n,13µM,x,n,n
COc1cc(/C=C/c2ccc3cccc(O)c3n2)cc(OC)c1OC,u,n,u,x,-102.2,u
COc1ccc2[nH]cc(C(=O)CNc3nccs3)c2c1,u,n,7.9µM,x,x,n
CC1=C(C(=O)Nc2ccc(F)cc2)C(c2ccc(N(C)C)cc2)NC(=O)N1 (centres undefined),n,n,n,x,x,n
Cc1cc(C)c(NC(=O)Nc2ccccc2C)c(Cl)c1,n,1.3µM,n,n,n,n
O=C(CCOc1ccccc1F)N1CCN(c2ccccc2O)CC1,u,n,16.4µM,n,n,n
CCC(C)[C@H](NS(=O)(=O)c1ccc(C)cc1)C(=O)N1CCC(C(=O)N2CCC(C(=O)OC)CC2)CC1 (some centres undefined),n,n,n,x,n,n
COc1cn(CC(=O)Nc2cc(C)cc(C)c2)c(CN2CCCCC2)cc1=O,n,n,n,n,x,n
CC1CCCCN1C(=O)c1ccc(OC2CCN(S(=O)(=O)N(C)C)CC2)cc1 (centres undefined),u,n,10µM,n,n,n
CCOc1ccc(C(=O)NCc2nc3cccnc3n2Cc2ccc(F)cc2)cc1OCC,n,n,n,n,x,u
O=C(Cc1c[nH]c2ccccc12)N/N=C/c1ccc(F)cc1,16.4µM,n,20.6µM,n,n,n
COc1ccc(CNC(=O)c2cc3c(=O)n(Cc4cccnc4)ccc3nc2C)cc1,n,n,n,n,x,n
Cc1cc(NC(=O)CCC(=O)N(c2ccccc2)C(C)C(=O)NC2CCCC2)no1 (centres undefined),n,n,n,n[0.0935 µM],n,n
Cc1cc(N2CCC(C(N)=O)CC2)nc(-c2ccccc2)n1,n,n,n,x,n,n
CN1CCN(c2sc(S(C)(=O)=O)nc2S(=O)(=O)c2ccc(Cl)cc2)CC1,n,n,n,n,u,n
CCOC(=O)c1c(C)[nH]c(C(=O)Cn2nnc(-c3ccccc3Cl)n2)c1C,n,n,n,n,n,n
COc1ccccc1NS(=O)(=O)c1cc(NC(=O)c2ccccc2[N+](=O)[O-])ccc1N1CCOCC1,u,n,u,n,n,n
Cc1ccc2c(CC(=O)N3CCOc4ccc(CN5C[C@@H](C)O[C@@H](C)C5)cc4C3)cc(=O)oc2c1,n[9.04 µM],x,n,x,x,x
SMILES,TDP1 cell CPT,HepG2 viability,DT40 TDP1 no CPT,TDP1 inh,IL-1B inflam inh,TGFb inhibitor
Cc1nc(-c2ccccc2)sc1CCNS(=O)(=O)c1ccccc1,x,n,x,n,x,n
N=c1n(CCN2CCCC2)c2ccccc2n1CC(O)c1ccco1 (centres undefined),n,n,n,n,n,n
O=C(c1ccc2c(c1)N(Cc1cccc(Cl)c1)C(=O)c1ccccc1S2(=O)=O)N1CCN(Cc2ccccc2)CC1,15µM,n,9.2µM,n,x,u
CC1CCC2(CC1)NC(=O)N(CC(=O)NC(C)c1ccc(F)c(F)c1)C2=O (centres undefined),n,n,n,n,n,n
CCn1c(SCC(=O)Nc2ccc(C(C)=O)cc2)nc2nc3c(cc2c1=O)CCCC3,u,n,u,n,-55,n
COc1cccc(NC(=O)c2sc3nc(C)c(C(=O)Nc4ccc(C)cc4C)c(-c4ccc(Br)cc4)c3c2N)c1,u,n,n,n,x,n
FC(F)(F)c1cccc(Sc2nc(-c3ccccc3)nnc2C(F)(F)F)c1,8.2µM,n,12µM,n,-118,n
Nc1nonc1C(=O)N/N=C/c1cc(Br)ccc1O,0.92µM,n,1.46µM,n,n,n
COCC(=O)Nc1cc(C(=O)N2CCN(c3ccccc3)C(=O)C2)cc2nc(-c3ccccc3)n(C)c12,n,x,n,x,x,x
O=C(Nc1ccccc1N1CCOCC1)C1=NN(c2ccccc2)C(=O)CC1,n,n,u,n[0.505 µM],n,u
CC(C)c1ccc(S(=O)(=O)N2CCN(C(=O)CCc3nc4ccccc4c(=O)[nH]3)CC2)cc1,u,n,u,x,n,n
c1ccc2[nH]c3cc4ncnc4cc3nc2c1,u,n,18µM,n,-57,u
COc1ccc(/C=C2\C(=O)N(c3c(Cl)cc(Cl)cc3Cl)N=C2NC(=O)c2cccc([N+](=O)[O-])c2)cc1,18.4µM,n,u,n,-104.8,n
Cc1ccsc1CNc1ncnc2ccc(-c3c(C)noc3C)cc12,x,n,x,n,x,n
C/C(CCc1ccccc1)=N\NC(=S)NCCc1ccccc1,u,n,13µM,n,n,n
CN(C)CCOc1ccc(C(C)(C)c2ccccc2)cc1,u,n,u,x,n,n
CC(=O)c1ccc(N2CCN(S(=O)(=O)c3ccc4c(c3)NC(=O)CC(=O)N4)CC2)cc1,u,n,u,x,n,n
CC(=O)N(C1=C(O)c2ccccc2C(=O)C1=O)C1CCCCC1,u,n,n,n,n,n
Cc1ccccc1NS(=O)(=O)c1ccc2[nH]cc(C(=O)NC3CCCCC3)c(=O)c2c1,u,n,u,25µM,x,u
O=C(CCSc1nc(-c2ccco2)cc(C(F)(F)F)n1)NCc1ccccn1,n,n,n,n,n,n
CCc1ccc2[nH]c(=O)c(CN(Cc3ccccc3)Cc3nnnn3C(C)(C)C)cc2c1,14.1µM,n,11.2µM,n,x,u
NS(=O)(=O)c1ccc(N=Nc2nc3[nH]cnc(=S)c3[nH]2)cc1,5µM,n,6.3µM,x,x,u
CCCCc1nn2c(=O)cc(COC(=O)c3ccc(NC(=O)C4CCCCC4)cc3)nc2s1,u,n,u,n,x,n
Cc1ccc(Nc2nnc(SCC(=O)Nc3cccc(S(=O)(=O)N4CCCCC4)c3)s2)cc1,u,n,18µM,n,n,u
CCCN(CCC)C(=O)c1ccc2c(c1)OCO2,n,n,n,n,n,n
CC(=O)N1CCN(C(=O)COc2ccc3oc4c(c3c2)CCCC4)CC1,n,n,n,x,n,n

# Source: PubChem
